Screening data from PubChem BioAssay.
An excerpt weighted towards active compounds, which were near 20% of everything screened.
Shiga toxin inh: A qHTS for Small Molecule Inhibitors of Shiga Toxin | Vero cells, Shiga toxin protein synthesis inhibition reporter | inhibition, % at 38.7 µM | 290,000 tested, 9.2% active; in the data active means inhibition mostly above about 28%, no sharp cut-off; inactive means mostly below about 43%; further: 0% is about no effect
Pf growth 48h: Primary qHTS for delayed death inhibitors of the malarial parasite plastid, 48 hour incubation; P. falciparum luciferase growth in erythrocytes, 48 h; Potency, µM (highest dose often 28.7 µM), without a hit: at the top dose activity change, negative = inhibition, usual class: inhibitors; 310,000 tested, 5.9% active; further: potency means the concentration at half of the fitted maximal effect; on the % scale 0 is the no-effect control and ±100 the full control effect
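Cell-based growth assay: transgenic P. falciparum expressing firefly luciferase, cultured in red cells within RPMI 1640 containing 0.5% w/v Albumax, 24 mM bicarbonate and gentamycin. A drop in luciferase activity indicates inhibition.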
Pf growth 96h: Primary qHTS for delayed death inhibitors of the malarial parasite plastid, 96 hour incubation | P. falciparum luciferase reporter growth, 96 h | Potency, µM (doses to about 28.7 µM), without a hit: top-dose activity change, negative = inhibition, usual class: inhibitors | 320,000 tested, 6.9% active | AID 504834, 2011; further: potency means the concentration at half of the fitted maximal effect; on the % scale 0 is the no-effect control and ±100 the full control effect
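Parasite growth measured via integrated firefly luciferase reporter in P. falciparum. Infected erythrocytes at 2% hematocrit, 0.05% parasitemia final were treated 96 hours at 37 C under 5% CO2, and luminescence was read.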
Cycloheximide cs: Cycloheximide Counterscreen for Small Molecule Inhibitors of Shiga Toxin | cell reporter, cycloheximide protein synthesis inhibition counterscreen | max response, % | 300,000 tested, 12% active; in the data active means max response mostly above about 13%, no sharp cut-off; inactive means mostly below about 14%; further: read at 38.3 µM for the half of the compounds with a filed dose; 0% is about no effect
HCMV inh: qHTS Assay for inhibitors of the human cytomegalovirus (HCMV) | HFF cells, HCMV-luciferase reporter, 72 h; active compounds read low | activity change, negative = inhibition, % at 57.5 µM | 410,000 tested, 4.5% active | AID 1259415, 2018; in the data active means activity change below about -60%; inconclusive means no clear call, values can overlap the other calls; inactive means above about -39%; further: on the % scale 0 is the no-effect control and ±100 the full control effect
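Screen run at 2 compound doses on HFFs infected with reporter HCMV, MOI 1 PFU/cell. Luciferase activity from cell lysates at 72 h post infection gave inhibition relative to buffer-only and Salinomycin wells.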
The depositor's hits bear a star; i = inactive; ? = inconclusive; . = no result given; ! = not active in a repeat. Unless noted, the call rests on the fitted dose curve; in most records, active means well fitted inhibition curve with a large enough effect; inconclusive means small, poorly fitted or top-dose-only effect, or another doubt; inactive means no such curve, though single readings can be large or run the other way.

SMILES	Shiga toxin inh	Pf growth 48h	Pf growth 96h	Cycloheximide cs	HCMV inh
COc1ccc(-n2nc(C(=O)NCC(=O)Nc3ccccn3)c3ccccc3c2=O)cc1	-29.2	30.6%	34.3%	-2.9	17.1
COc1ccccc1CNC(=O)C1COc2ccccc2O1 (stereo not given)	42.9*	46.9%	.	30.1*	1.7
COc1ccc(NC(=O)c2cccc([N+](=O)[O-])c2)cc1	76.3*	271.0%	-32.5%	58.8*	5.5
Cc1cccc2c1cnn2C(=O)CCC(=O)NCc1ccc(F)cc1	-2.5	6.0%	14.7µM*	-1.1	-6.0
CCCCn1c(N)c(N(C(=O)CSc2nnnn2-c2ccc(C)cc2)C2CCCC2)c(=O)[nH]c1=O	.	.	.	.	-3.3
COc1ccc(-c2oc3ccc(-c4ccc(OC)nc4)cc3c2C#CC2(O)CCCCC2)cc1	7.4	?	5.86µM*	0.3	-10.7
COc1ccc(-c2sc3ccc(N4CCOCC4)cc3c2C#CC(C)(C)O)cc1	.	?	2.62µM*	.	-32.1
COc1ccc(CNC(=O)CSCc2cnn(-c3ccccc3)c2-n2cccc2)cc1OC	.	.	.	.	-79.6*
CCC(C)Nc1nc(-c2ccccn2)nc2ccccc12 (stereo not given)	-5.8	.	0.928µM*	-4.5	-99.0*
Cc1ccccc1-c1cc(C(=O)NCc2ccc(OC(F)(F)F)cc2)nn1CC1CC(c2cccc([N+](=O)[O-])c2)=NO1 (stereo not given)	.	.	.	.	17.0
CCN(CC)C(=O)Cn1cc(SCC(=O)Nc2ccc(C)cc2)c2ccccc21	.	.	.	.	-0.5
COc1ccc(C(CNc2ccc(S(=O)(=O)N3CCCC3)cc2[N+](=O)[O-])N2CCCC2)cc1 (stereo not given)	2.1	?	10.4µM*	-3.2	-38.6
O=c1cc(CN2CCN(c3cccc(Cl)c3)CC2)c2cc(O)c(-c3ccccc3)cc2o1	1.2	2.08µM*	?	-1.2	2.1
CC(=O)Nc1ccccc1C(=O)C(=O)Nc1ccc(Cl)cc1	75.4*	68.9%	28.1%	16.8*	123.7
N#C/C(=C\c1ccco1)C(=O)NCc1ccccc1	40.6*	29.4%	12.4%	35.4*	.
Nn1c(SCC(=O)Nc2ccc3c(c2)OCO3)nnc1-c1ccc(Cl)cc1	0.8	28.5%	34.5%	-1.5	57.2
CCOC(=O)[C@]12CCCC=C1N(Cc1ccc3c(c1)OCO3)C(=O)[C@H](CC(=O)NCc1ccc(OC)c(OC)c1)C2	.	.	.	.	8.5
Cc1onc(-c2ccccc2)c1C(=O)NC(=S)NNC(=O)c1ccc(O)cc1O	11.4	0.0%	?	-2.2	-95.3*
O=C(CN1C(=O)/C(=C\c2cccc(Cl)c2)Oc2ccccc21)N1CCN(c2ccccn2)CC1	11.7	23.0%	9.28µM*	10.6	.
CC(NC(=O)Nc1cccc([N+](=O)[O-])c1)(C(F)(F)F)C(F)(F)F	-4.9	?	?	-2.3	-93.3*
C=CCN(C(=O)COc1ccccc1)c1nnc(-c2ccncc2)s1	-29.8	30.8%	13.1%	-2.4	-3.5
CC(C)Cn1cnc2c(SCc3ccccc3Cl)nc(N)nc21	.	.	.	.	18.0
[O-][n+]1c2c(c3c4non(O)c4ccc31)CCCC2	-16.6	.	11.7µM*	-5.7	-97.1*
CCc1ccc(C(=O)N/N=C(\C)c2ccncc2)s1	70.3*	86.4%	?	37.1*	111.7
O=C(NCC1CCCO1)C(c1cccs1)N(Cc1cccs1)C(=O)c1ccc(-c2ccccc2)[nH]1 (stereo not given)	20.7	?	82.1%	8.6	?
SMILES	Shiga toxin inh	Pf growth 48h	Pf growth 96h	Cycloheximide cs	HCMV inh
O=C(Oc1ccc(-c2cnc3ccccc3n2)cc1)c1ccc(Br)o1	45.1	.	205.9%	24.3	164.4
O=C(c1ccccc1)N1CCN(C(=S)NCCc2ccccc2)CC1	14.2	-15.7%	?	-0.6	?
COC(=O)C1=C(C)N(Cc2ccccc2)C(=NCC2CC2)N[C@H]1c1ccccc1	-5.9	9.28µM*!	23.9%	-2.6	-25.6
CCc1ccc(N(CC)C(=O)Cn2c(=O)oc3ccccc32)cc1	.	.	.	.	-10.5
O=C(N/N=C/c1ccc(F)cc1)c1ccc(OCc2ccccc2)cc1	16.6	?	3.1%	-2.2	-22.9
Cc1cc(C)c(C)c(OCC(=O)Nc2ccc(S(=O)(=O)Nc3nc(C)cc(C)n3)cc2)c1	.	.	.	.	19.3
Nc1nc2[nH]cc(CCc3ccc(C(=O)NC(CCC(=O)O)C(=O)O)cc3)c2c(=O)[nH]1 (stereo not given)	.	0.675µM*	1.35µM*	.	.
Cc1cc(Cl)ccc1OCC(=O)N1CCN(c2ncccn2)CC1	4.6	?	-20.3%	-0.7	-7.4
Cc1ccc(OCC(=O)NCC2CCCO2)c(C)c1 (stereo not given)	33.8	17.5%	18.6%	39.4*	8.5
C/C(=N\Nc1nc(-c2ccc(C)cc2)nc2ccccc12)c1ccc([N+](=O)[O-])cc1	11.3	0.2%	2.08µM*	7.9	.
O=c1[nH]c(=O)n(Cc2ccccc2)c2nc(-c3ccc(C(F)(F)F)cc3)n(CCO)c12	-12.0	?	?	1.1	76.5
Cc1cccc(C)c1NC(=O)CNC(=O)Cc1ccccc1[N+](=O)[O-]	-9.5	16.8%	-4.7%	-1.6	11.1
O=C(COc1ccc([N+](=O)[O-])cc1)N(Cc1cccs1)C1CCS(=O)(=O)C1 (stereo not given)	0.8	-4.4%	-6.8%	-5.4	0.8
Cn1c(=NC(=O)COc2ccccc2)sc2ccccc21	77.8*	i	203.9%	42.4*	25.0
COc1ccc(Cl)cc1-c1cc(C(=O)Nc2ccc(F)cc2)[nH]n1	.	.	.	.	-8.7
COc1cc(/C=N/NC(=O)c2ccncc2)ccc1OC(C)=O	-11.1	7.9%	?	-1.6	-11.2
CCc1ccc(C(O)c2ncc(-c3ccc(Cl)cc3)[nH]2)cc1 (stereo not given)	.	.	.	.	-3.4
Cc1ccc(C(=O)N[C@H](C(=O)OCc2nnc(-c3ccccc3)o2)C(C)C)cc1	23.7	-29.2%	-16.9%	25.6*	-7.8
CCCCCC(=C/c1ccccc1)/C=N/Nc1ccc(S(=O)(=O)N2CCOCC2)cc1[N+](=O)[O-]	.	.	.	.	4.9
O=C1c2ccccc2C(=O)c2c1oc(C(F)(F)F)c2C(=O)c1ccccc1	29.9	?	0.131µM*	24.5*	-97.7*
C#CCNC(=O)C[C@@H]1C[C@@]2(C(=O)OCC)CCC=C2N(CCC2=CCCCC2)C1=O	.	.	.	.	9.8
Cc1ccc2cccc(OCC(=O)N3CC(C)CC(C)C3)c2n1 (stereo not given)	-3.1	-10.8%	21.4%	9.1	?
